Inconclusive results are not listed. Active and inactive are the calls of the source. Calls come from the whole dose curve; as a rule, active = well fitted curve in the direction sought with a large enough effect; inconclusive = small, poorly fitted or top-dose-only effect, or another doubt; inactive = no such curve, though single readings can be large; an effect the other way counts as inactive or inconclusive.
How the values were obtained:
[1] = Quantitative High-Throughput drug screen in 47 multiple myeloma cell lines against the NCATS MIPE library collection: KMS21BM_JCRB cell viability assay (AID 1918974); details: ATP luminescence, 48 h; viability: at 45.8 µM
Outline: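 Relative luminescence from CellTiter-Glo served as the viability signal, referenced to DMSO-treated (100%) and cell-free medium (0%) controls. Treatment lasted 48 hours at 37C with 500 cells per well.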

[2] = Quantitative High-Throughput drug screen in 47 multiple myeloma cell lines against the NCATS MIPE library collection: KMS26_JCRB cell viability assay (AID 1918975); note: nearly all actives have a fitted effect of over 45% in size
Outline: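 Steps: seed 500 cells per well; pin-transfer MIPE 4.0 library; incubate 48 h at 37C, 5% CO2, humidified; add CellTiter-Glo, 5 min room temperature; read luminescence.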

[3] = Quantitative High-Throughput drug screen in 47 multiple myeloma cell lines against the NCATS MIPE library collection: NCIH929_DSMZ cell viability assay (AID 1918978); note: nearly all actives have a fitted effect of over 35% in size
Outline: (§1)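 Myeloma cells (500/well) treated with MIPE 4.0 compounds for 48 h at 37 °C, 5% CO2. Viability read as ATP via CellTiter-Glo luminescence after 5 min at RT; DMSO-only wells = 100%, media-only = 0% viability.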

[4] = Quantitative High-Throughput drug screen in 47 multiple myeloma cell lines against the NCATS MIPE library collection: OCIMY1_PLB cell viability assay (AID 1918979); note: nearly all actives have a fitted effect of over 35% in size; for viability: series mostly up to about 46 µM
Outline: as §1

[5] = Quantitative High-Throughput drug screen in 47 multiple myeloma cell lines against the NCATS MIPE library collection: MM1S_ATCC cell viability assay (AID 1918980); note: nearly all actives have a fitted effect of over 45% in size
Outline: as §1

[6] = Quantitative High-Throughput drug screen in 47 multiple myeloma cell lines against the NCATS MIPE library collection: LP1_DSMZ cell viability assay (AID 1918982); note: nearly all actives have a fitted effect of over 35% in size
Outline: as §1

[7] = Quantitative High-Throughput drug screen in 47 multiple myeloma cell lines against the NCATS MIPE library collection: KMS28PE_JCRB cell viability assay (AID 1918983); note: nearly all actives have a fitted effect of over 35% in size
Outline: as §1

[8] = Quantitative High-Throughput drug screen in 47 multiple myeloma cell lines against the NCATS MIPE library collection: MOLP8_DSMZ cell viability assay (AID 1918977); note: nearly all actives have a fitted effect of over 45% in size
Outline: as §1

[9] = Quantitative High-Throughput drug screen in 47 multiple myeloma cell lines against the NCATS MIPE library collection: MM1R_ATCC cell viability assay (AID 1918981); note: nearly all actives have a fitted effect of over 35% in size
Outline: as §1

[10] = Quantitative High-Throughput drug screen in 47 multiple myeloma cell lines against the NCATS MIPE library collection: MMM1_PLB cell viability assay (AID 1918976); note: nearly all actives have a fitted effect of over 35% in size
Outline: as §1

Measured: Potency
Potency is the fitted concentration of half-maximal effect.

NC(=O)c1ncn([C@@H]2O[C@H](CO)[C@@H](O)[C@@H]2O)n1
active: [5] 8.33 µM
not listed: [8] | [9] | [10]
inactive: all other assays above

COc1ccc(-c2nc3ccc(C4=NNC(=O)CC4C)cc3[nH]2)cc1 (stereo not drawn)
active: [5] 23.5 µM
not listed: [3] | [10]
inactive: all other assays above

COc1ccc2ccc(=O)oc2c1CC=C(C)C
active: [2] 10.5 µM | [10] 16.6 µM | [8] 8.33 µM | [4] 23.5 µM | [5] 2.96 µM | [9] 13.2 µM
inactive: [3]

O=C(CO)N1CCC(c2[nH]nc(-c3ccc(Cl)cc3)c2-c2ccncn2)CC1
active: [10] 0.148 µM | [9] 0.662 µM | [7] 0.332 µM
not listed: [1] | [5]
inactive: all other assays above

O=C(Nc1cccc(C(F)(F)F)c1)Nc1cc(S(=O)(=O)NC2CC2)ccc1-c1ccsc1
active: [2] 16.6 µM | [10] 18.7 µM | [8] 4.18 µM | [3] 23.5 µM | [5] 20.9 µM | [9] 20.9 µM

CC(C)C[C@@H](C(=O)N[C@H](C(=O)OC1CCCC1)c1ccccc1)[C@H](O)C(=O)NO
active: [2] 18.7 µM | [10] 23.5 µM | [8] 23.5 µM | [3] 18.7 µM | [4] 16.6 µM | [5] 20.9 µM | [9] 18.7 µM | [7] 23.5 µM

CC[C@H](NC(=O)[C@H](C)NC)C(=O)N1C[C@@H](O)C[C@H]1Cc1c(-c2[nH]c3cc(F)ccc3c2C[C@H]2C[C@H](O)CN2C(=O)[C@H](CC)NC(=O)[C@H](C)NC)[nH]c2cc(F)ccc12
inactive: [8] | [7]
active: [1] 0.526 µM | [3] 20.9 µM | [5] 3.32 µM | [9] 0.418 µM | [6] 20.9 µM

COc1cc2c(cc1Cc1cccc(Cl)c1F)c(=O)c(C(=O)O)cn2[C@H](CO)C(C)C
active: [2] 20.9 µM | [10] 16.6 µM | [8] 13.2 µM | [3] 18.7 µM | [5] 16.6 µM

CCNC(=O)Nc1ccc(Oc2ncnc(N)c2C=NOC)cc1Cl
active: [1] 2.35 µM | [4] 23.5 µM
inactive: [3] | [9]

COc1cc2c(cc1OC)[C@@H]1Cc3ccc(OC)c(OC)c3CN1CC2
active: [2] 4.69 µM | [10] 16.6 µM | [8] 7.43 µM | [5] 2.96 µM | [7] 20.9 µM
inactive: [3] | [4]

CC(C)n1c(C=C[C@H](O)C[C@H](O)CC(=O)O)c(-c2ccc(F)cc2)c2ccccc21
inactive: [4]
active: [1] 29.6 µM | [8] 2.96 µM | [3] 13.2 µM

OCCn1cc(-c2ccc3c(c2)CCC3=NO)c(-c2ccncc2)n1
inactive: [4] | [7]
active: [1] 8.33 µM | [8] 0.0662 µM | [3] 20.9 µM

Nc1ncnc2c1ncn2[C@@H]1O[C@H](CO)[C@@H](O)[C@@H]1O
inactive: [4]
active: [1] 0.209 µM | [3] 8.33 µM | [5] 0.743 µM | [9] 20.9 µM

CC1=C(CC(=O)O)c2cc(F)ccc2C1=Cc1ccc(S(C)=O)cc1 (stereo not drawn)
inactive: [4] | [6]
active: [1] 20.9 µM | [3] 1.05 µM | [9] 3.32 µM | [7] 20.9 µM

CC(C)[C@H](O)C(=O)N[C@@H](C)C(=O)N[C@@H]1C(=O)N(C)CCc2ccccc21
active: [10] 23.5 µM | [8] 0.0053 µM | [3] 16.6 µM
inactive: [2] | [4] | [9] | [6]

CCC(=C(c1ccc(O)cc1)c1ccc(OCCNC)cc1)c1ccccc1
active: [2] 26.4 µM | [10] 20.9 µM | [8] 26.4 µM | [3] 14.8 µM | [5] 20.9 µM | [9] 23.5 µM

CN1[C@H]2CC[C@H]1CC(OC(=O)c1c[nH]c3ccccc13)C2 (stereo partly drawn)
active: [10] 1.32 µM | [8] 2.35 µM | [3] 18.7 µM | [5] 20.9 µM | [7] 9.35 µM
inactive: [2] | [4] | [9] | [6]

CCC[C@H](N[C@@H](C)C(=O)N1[C@@H]2CCCC[C@H]2C[C@H]1C(=O)O)C(=O)OCC
active: [5] 20.9 µM
inactive: [1] | [8] | [3] | [7]

Cc1cccc(Nc2nc(N[C@@H]3CCCC[C@H]3N)ncc2C(N)=O)c1
active: [2] 20.9 µM | [10] 20.9 µM | [8] 14.8 µM | [3] 6.62 µM | [4] 26.4 µM | [9] 26.4 µM | [6] 18.7 µM

N#Cc1ccc(Oc2ccc3c(c2)COB3O)cc1
active: [1] 3.32 µM
inactive: [4] | [7]

C[C@H]1[C@H](O)O[C@@H]2O[C@@]3(C)CC[C@@H]4[C@H](C)CC[C@@H]1[C@@]24OO3
active: [2] 10.5 µM

CC(C)(C)c1nc(-c2cccc(NS(=O)(=O)c3c(F)cccc3F)c2F)c(-c2ccnc(N)n2)s1
inactive: [4] | [7]
active: [1] 2.35 µM | [8] 5.9 µM | [3] 7.43 µM | [5] 16.6 µM | [9] 18.7 µM

CO[C@H]1/C=C\O[C@@]2(C)Oc3c(C)c(O)c4c(O)c(c(C=NN5CCN(C6CCCC6)CC5)c(O)c4c3C2=O)NC(=O)C(C)=CC=C[C@H](C)[C@H](O)[C@@H](C)[C@@H](O)[C@@H](C)[C@H](OC(C)=O)[C@H]1C
active: [2] 20.9 µM | [10] 5.26 µM | [8] 8.33 µM | [3] 0.105 µM | [5] 0.296 µM | [9] 0.187 µM | [6] 1.87 µM | [7] 0.418 µM

CO[C@@H]1C(N(C)C(=O)c2ccccc2)C[C@H]2O[C@]1(C)n1c3ccccc3c3c4c(c5c6ccccc6n2c5c31)C(=O)NC4=O (stereo partly drawn)
active: [2] 1.32 µM

CCN(CC)CCCCNc1nc2cc(Cl)c(Cl)cc2nc1-c1ccc(-c2cccs2)s1
active: [2] 13.2 µM | [10] 9.35 µM | [8] 8.33 µM | [3] 7.43 µM | [4] 14.8 µM | [5] 11.8 µM | [9] 9.35 µM | [6] 8.33 µM | [7] 18.7 µM

CN1CCc2c(n(Cc3ccc(C(=O)NO)cc3)c3ccccc23)C1
active: [2] 14.8 µM | [10] 14.8 µM | [8] 18.7 µM | [3] 16.6 µM | [4] 18.7 µM | [5] 16.6 µM | [9] 18.7 µM | [7] 14.8 µM

CC1(C)C(N(O)C(=O)Nc2ccc(Cl)cc2)N(c2ccc(Cl)cc2)C(=O)N1CC(=O)NN=CC=Cc1ccc([N+](=O)[O-])o1 (stereo not drawn)
active: [2] 8.33 µM | [10] 14.8 µM | [8] 3.72 µM | [3] 7.43 µM | [4] 8.33 µM | [9] 5.26 µM | [6] 16.6 µM | [7] 8.33 µM

COc1ccc(Cn2ccc3ccc(C(=O)NO)cc32)cc1
active: [1] 5.9 µM | [3] 18.7 µM | [5] 16.6 µM | [6] 16.6 µM
inactive: [9] | [7]

CNC1CCC(N(Cc2cccc(-c3ccncc3)c2)C(=O)c2sc3ccccc3c2Cl)CC1 (stereo not drawn)
active: [2] 20.9 µM | [10] 20.9 µM | [8] 16.6 µM | [3] 10.5 µM | [5] 20.9 µM | [9] 18.7 µM | [6] 26.4 µM | [7] 23.5 µM

Cc1csc(-c2nnc(Nc3ccc(Oc4ncccc4-c4ccnc(N)n4)cc3)c3ccccc23)c1
active: [1] 18.7 µM | [4] 5.26 µM | [5] 18.7 µM | [9] 20.9 µM | [6] 20.9 µM

c1cc(OCCN2CCCCC2)cc(-c2n[nH]c3ccc(-c4ncn[nH]4)cc23)c1
active: [1] 3.72 µM | [9] 26.4 µM | [7] 16.6 µM

CCC(=O)OCC(=O)[C@@]1(OC(=O)CC)[C@@H](C)C[C@@H]2[C@H]3CCC4=CC(=O)C=C[C@]4(C)[C@@]3(F)[C@@H](O)C[C@@]21C
inactive: [3] | [4]
active: [1] 2.64 µM

CC(C)Oc1cc(Nc2nc(N[C@@H](C)c3ccc(F)cn3)ncc2Cl)[nH]n1
active: [1] 5.26 µM | [3] 5.26 µM | [5] 23.5 µM | [9] 26.4 µM

O=C(c1ccc(C(=O)N2CCC(N3CCCC3)CC2)c(Nc2ccccc2)c1)N1CCC(N2CCCC2)CC1
inactive: [1] | [8] | [3] | [4] | [9] | [6]

CC1(C)CC(=O)c2c(C(F)(F)F)nn(-c3ccc(C(N)=O)c(NC4CCC(O)CC4)c3)c2C1 (stereo not drawn)
active: [2] 0.0469 µM | [10] 0.372 µM | [8] 0.0418 µM | [3] 0.105 µM | [4] 0.235 µM | [5] 0.148 µM | [9] 0.118 µM | [7] 0.118 µM

CC(C)=CCCC(C)=CCCC(C)=CCCC(C)=CCCC(C)=CCCC(C)=CCCC(C)=CCCC(C)=CCCC(C)=CCO
active: [8] 9.35 µM
not listed: [1]
inactive: all other assays above

NS(=O)(=O)c1cc(Cl)c(Cl)c(S(N)(=O)=O)c1
active: [10] 18.7 µM
not listed: [1]
inactive: all other assays above

COc1ccc2c(c1)c(C1=C(c3c[nH]c4ccccc34)C(=O)NC1=O)cn2CCCN(C)C
active: [1] 0.469 µM | [8] 14.8 µM | [3] 23.5 µM | [9] 23.5 µM
inactive: [6]

CC[C@H](C)C(=O)O[C@H]1C[C@H](O)C=C2C=C[C@H](C)[C@H](CC[C@@H](O)C[C@@H](O)CC(=O)O)[C@H]21
inactive: [1] | [8] | [4] | [5] | [6] | [7]
